Experimental data taken from PubChem BioAssay.
“And” between values parts separate entries of the source, which are not always exact repeats. Identical values can stand only once.

Assay: viability loss with induced miR-34 in A549 – imaging, A549 dox-inducible miR-34, nuclei and caspase counts, primary screen (AID 1347080); also: test concentration not given here
Details: A549 miR-34 inducible, Hoechst nuclei count, 48 h; measured here: relative caspase fold change +Dox/-Dox
Work on Cc1cc2c(OCC(CNC(C)(C)C)OC(=O)c3ccccc3)cccc2[nH]1 (stereo not given) yielded a fold change of 1.26.
CC(CNC1CCCCC1)OC(=O)c1ccccc1 (stereo not given) gave a fold change of 0.946.
With C[C@]12CC[C@H]3[C@@H](CCC4=CC(=O)CC[C@@]43C)[C@@H]1CC[C@@H]2C(=O)CO the fold change was 1.3.
CCc1cccc(CC)c1NC(=O)CN(CC(=O)O)CC(=O)O showed a fold change of 1.63.
Compound CCC(=O)c1ccc(O)cc1 has a fold change of 0.966.
Work on FCOC(C(F)(F)F)C(F)(F)F yielded a fold change of 1.07.
For COc1ccccc1Oc1c(NS(=O)(=O)c2ccc(C(C)(C)C)cc2)nc(-c2ncccn2)nc1OCCO, the fold change was 1.38 and 0.578 and 1.32.
In the case of CCC(C)(CN(C)C)OC(=O)c1ccccc1 (stereo not given), the fold change is reported as 0.9.
With OC[C@@H](O)[C@@H](O[C@@H]1O[C@H](CO)[C@H](O)[C@H](O)[C@H]1O)[C@H](O)[C@@H](O)CO the fold change was 0.884.
Work on CC1(C)CC1C(=O)NC(=CCCCCSCC(N)C(=O)O)C(=O)O (stereo not given) yielded a fold change of 1.99.
For C/C(=C(\CCOP(=O)(O)O)SC(=O)c1ccccc1)N(C=O)Cc1cnc(C)nc1N, the fold change was 1.12.
With CC[N+](C)(CC)CCOC(=O)C1c2ccccc2Oc2ccccc21 the fold change was 0.614.
For CN1CCN(CCCN2c3ccccc3Sc3ccc(S(=O)(=O)N(C)C)cc32)CC1, the fold change was 1.43.
For O=C(O)CCc1nc2ccccc2[nH]1, the fold change was 1.12.
For OC(CCCN1CCCCC1)(c1ccccc1)c1ccccc1, the fold change was 1.32 and 0.648.
With NS(=O)(=O)c1cc(C(=O)O)cc(N2CCCC2)c1Oc1ccccc1 the fold change was 0.688.
Work on CN(CCCCCCCCCCN(C)C(=O)Oc1cccc([N+](C)(C)C)c1)C(=O)Oc1cccc([N+](C)(C)C)c1 yielded a fold change of 1.05.
Compound CC(C(=O)O)c1ccc(C(=O)c2ccccc2)s1 (stereo not given) has a fold change of 1.29.
In the case of CN1CCCN(C(c2ccccc2)c2ccc(Cl)cc2)CC1 (stereo not given), the fold change is reported as 1.48.
In the case of O=C1CC[C@@H](C(=O)O)N1, the fold change is reported as 0.936.
With CCOC(=O)Nc1ccc2c(c1)N(C(=O)CCN1CCOCC1)c1ccccc1S2 the fold change was 1.07.
Work on COc1ccc(-c2cc(=S)ss2)cc1 yielded a fold change of 1.14.
Compound CN1CCN(C2=Nc3ccccc3Sc3ccc(Cl)cc32)CC1 has a fold change of 1.18.
With CCCNC(C)C(=O)Nc1c(C)csc1C(=O)OC (stereo not given) the fold change was 0.61 and 0.602.
With O=C(O)Cc1sc(-c2ccccc2)nc1-c1ccc(Cl)cc1 the fold change was 0.944.
Work on NS(=O)(=O)c1cc2c(cc1Cl)NC(CC1CCCC1)NS2(=O)=O (stereo not given) yielded a fold change of 0.594.
With O=C(O)c1ccc[n+]([O-])c1 the fold change was 0.969.
Compound CN(C)CCn1nnnc1SCC1=C(C(=O)O)N2C(=O)[C@@H](NC(=O)Cc3csc(N)n3)[C@H]2SC1 has a fold change of 1.13.
With CC(C)(C)C(=O)OCOC(=O)[C@@H]1N2C(=O)[C@@H](NC(=O)[C@H](N)c3ccccc3)[C@H]2SC1(C)C the fold change was 0.701.
With COCC(=O)Nc1c(I)c(C(=O)NCC(O)CO)c(I)c(C(=O)N(C)CC(O)CO)c1I (stereo not given) the fold change was 1.69.
Compound C1CCN2C[C@@H]3C[C@@H](CN4CCCC[C@@H]34)[C@H]2C1 has a fold change of 1.2.
In the case of Cc1c(-c2ccccc2)oc2c(C(=O)OCCN3CCCCC3)cccc2c1=O, the fold change is reported as 1.01 and 0.699.
Compound CCCCN1C[C@H](O)[C@@H](O)[C@H](O)[C@H]1CO has a fold change of 0.958.
With NC(=O)OCC(O)COc1ccc(Cl)cc1 (stereo not given) the fold change was 2.23.
CCCCc1cc2ccccc2c(OCCN(C)C)n1 gave a fold change of 1.26.
O=C1[O][Bi][O]c2ccccc21 showed a fold change of 3.11.
For C[N+]1(C)CCC(=C(c2ccccc2)c2ccccc2)CC1, the fold change was 0.619 and 0.415.
CC(C)NC[C@@H](O)COc1ccc(CC(N)=O)cc1 showed a fold change of 1.15.
OCc1ccccn1 showed a fold change of 0.701.
Work on CN1CCCC(CC2c3ccccc3Sc3ccccc32)C1 (stereo not given) yielded a fold change of 1.45.

Same assay, conditions: A549 miR-34 inducible, Hoechst nuclei count, 48 h; measured here: total cells with miR-34 induction; stronger effect = lower value
Cc1cc2c(OCC(CNC(C)(C)C)OC(=O)c3ccccc3)cccc2[nH]1 (stereo not given) showed a cell count of 9400.
CC(CNC1CCCCC1)OC(=O)c1ccccc1 (stereo not given) showed a cell count of 9180.
C[C@]12CC[C@H]3[C@@H](CCC4=CC(=O)CC[C@@]43C)[C@@H]1CC[C@@H]2C(=O)CO gave a cell count of 7560.
In the case of CCc1cccc(CC)c1NC(=O)CN(CC(=O)O)CC(=O)O, the cell count is reported as 9160.
With CCC(=O)c1ccc(O)cc1 the cell count was 7980.
Compound FCOC(C(F)(F)F)C(F)(F)F has a cell count of 8640.
For COc1ccccc1Oc1c(NS(=O)(=O)c2ccc(C(C)(C)C)cc2)nc(-c2ncccn2)nc1OCCO, the cell count was 8280 and 8370 and 9010.
With CCC(C)(CN(C)C)OC(=O)c1ccccc1 (stereo not given) the cell count was 8680.
With OC[C@@H](O)[C@@H](O[C@@H]1O[C@H](CO)[C@H](O)[C@H](O)[C@H]1O)[C@H](O)[C@@H](O)CO the cell count was 8700.
In the case of CC1(C)CC1C(=O)NC(=CCCCCSCC(N)C(=O)O)C(=O)O (stereo not given), the cell count is reported as 9810.
For C/C(=C(\CCOP(=O)(O)O)SC(=O)c1ccccc1)N(C=O)Cc1cnc(C)nc1N, the cell count was 8510.
With CC[N+](C)(CC)CCOC(=O)C1c2ccccc2Oc2ccccc21 the cell count was 9340.
Compound CN1CCN(CCCN2c3ccccc3Sc3ccc(S(=O)(=O)N(C)C)cc32)CC1 has a cell count of 7890.
Compound O=C(O)CCc1nc2ccccc2[nH]1 has a cell count of 8680.
In the case of OC(CCCN1CCCCC1)(c1ccccc1)c1ccccc1, the cell count is reported as 8770 and 8200.
Work on NS(=O)(=O)c1cc(C(=O)O)cc(N2CCCC2)c1Oc1ccccc1 yielded a cell count of 8630.
CN(CCCCCCCCCCN(C)C(=O)Oc1cccc([N+](C)(C)C)c1)C(=O)Oc1cccc([N+](C)(C)C)c1 showed a cell count of 8660.
CC(C(=O)O)c1ccc(C(=O)c2ccccc2)s1 (stereo not given) gave a cell count of 9200.
CN1CCCN(C(c2ccccc2)c2ccc(Cl)cc2)CC1 (stereo not given) gave a cell count of 7610.
For O=C1CC[C@@H](C(=O)O)N1, the cell count was 8600.
CCOC(=O)Nc1ccc2c(c1)N(C(=O)CCN1CCOCC1)c1ccccc1S2 gave a cell count of 8790.
Compound COc1ccc(-c2cc(=S)ss2)cc1 has a cell count of 8880.
With CN1CCN(C2=Nc3ccccc3Sc3ccc(Cl)cc32)CC1 the cell count was 8380.
For CCCNC(C)C(=O)Nc1c(C)csc1C(=O)OC (stereo not given), the cell count was 8960 and 8560.
Work on O=C(O)Cc1sc(-c2ccccc2)nc1-c1ccc(Cl)cc1 yielded a cell count of 10000.
NS(=O)(=O)c1cc2c(cc1Cl)NC(CC1CCCC1)NS2(=O)=O (stereo not given) showed a cell count of 9530.
With O=C(O)c1ccc[n+]([O-])c1 the cell count was 8660.
CN(C)CCn1nnnc1SCC1=C(C(=O)O)N2C(=O)[C@@H](NC(=O)Cc3csc(N)n3)[C@H]2SC1 showed a cell count of 8320.
Compound CC(C)(C)C(=O)OCOC(=O)[C@@H]1N2C(=O)[C@@H](NC(=O)[C@H](N)c3ccccc3)[C@H]2SC1(C)C has a cell count of 9310.
With COCC(=O)Nc1c(I)c(C(=O)NCC(O)CO)c(I)c(C(=O)N(C)CC(O)CO)c1I (stereo not given) the cell count was 8610.
With C1CCN2C[C@@H]3C[C@@H](CN4CCCC[C@@H]34)[C@H]2C1 the cell count was 8930.
For Cc1c(-c2ccccc2)oc2c(C(=O)OCCN3CCCCC3)cccc2c1=O, the cell count was 8120 and 9090.
CCCCN1C[C@H](O)[C@@H](O)[C@H](O)[C@H]1CO showed a cell count of 9280.
With NC(=O)OCC(O)COc1ccc(Cl)cc1 (stereo not given) the cell count was 8110.
With CCCCc1cc2ccccc2c(OCCN(C)C)n1 the cell count was 6620.
O=C1[O][Bi][O]c2ccccc21 showed a cell count of 12000.
In the case of C[N+]1(C)CCC(=C(c2ccccc2)c2ccccc2)CC1, the cell count is reported as 8340 and 8800.
In the case of CC(C)NC[C@@H](O)COc1ccc(CC(N)=O)cc1, the cell count is reported as 9650.
Compound OCc1ccccn1 has a cell count of 8220.
Work on CN1CCCC(CC2c3ccccc3Sc3ccccc32)C1 (stereo not given) yielded a cell count of 6900.
